Source: PubChem (National Center for Advancing Translational Sciences (NCATS))
In the library only some 2.4% were active in any assay of this set; here they are far more common.
D2 antagonist – D2 dopamine receptor (human) antagonism. hit rate 2% among 340,000. AID 485344. HEK293 TREx D2 cells, calcium flux, dopamine EC80. inhibition, % at 10 µM; in the data active = inhibition above about 30%; inactive = below that, where a call was filed; also: 0% is about no effect
Target sequence (P14416 whole entry, looked up): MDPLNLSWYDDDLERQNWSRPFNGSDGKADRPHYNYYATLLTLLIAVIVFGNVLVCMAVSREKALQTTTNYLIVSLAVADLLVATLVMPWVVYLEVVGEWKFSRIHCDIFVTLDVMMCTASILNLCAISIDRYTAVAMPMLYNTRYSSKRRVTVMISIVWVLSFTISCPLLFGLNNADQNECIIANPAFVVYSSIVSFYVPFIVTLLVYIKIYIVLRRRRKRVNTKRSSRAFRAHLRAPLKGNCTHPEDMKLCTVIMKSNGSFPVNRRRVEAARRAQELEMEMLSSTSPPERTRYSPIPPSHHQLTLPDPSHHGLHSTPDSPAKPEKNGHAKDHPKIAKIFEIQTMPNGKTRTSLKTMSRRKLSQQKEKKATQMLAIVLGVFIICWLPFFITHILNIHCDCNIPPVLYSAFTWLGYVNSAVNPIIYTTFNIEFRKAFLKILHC
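HEK293 T-REx D2 cells, tet-induced, calcium dye no-wash. Cpd pintool add, 180 s kinetic, then EC80 DA, 180 s kinetic. Ca flux read.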
D2 ag-1 – agonists of human D2 dopamine receptor (beta-arrestin); P14416; DiscoveRx PathHunter D2 beta-arrestin, luminescence, 90 min; 100% = 57 uM dopamine signal; activation, % (no concentration beside the values); hit rate 0.084% among 360,000; AID 624465; in the data active = activation above about 40%
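Agonist mode: compounds alone added to overnight-plated D2 PathHunter cells for 90 min at 37 C, with 57 uM final dopamine (EC100) defining full response. Beta-arrestin recruitment detected by chemiluminescent reagent, read after 1 h at ambient temperature.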
D2 PAM-1 – positive allosteric modulators of human D2 dopamine receptor. P14416. HEK293 T-REx D2, calcium flux, EC20 dopamine potentiation. potentiation, % at 10 µM. hit rate 0.34% among 340,000;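 active = potentiation over 3 SD above the plate norm, cut at about 30% in these data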; also: 0% is about no effect
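Cells plated with tetracycline inducer and held overnight at 30 C; calcium dye loaded 30–90 min at room temperature; baseline taken, compound added and read 180 s; EC20 dopamine then added and read 180 s.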
D2 PAM-2 – potentiates the human D2 dopamine receptor allosterically; P14416; hit rate 0.23% among 360,000; potentiation, % (no concentration beside the values); AID 624464; DiscoveRx D2 beta-arrestin cells, luminescence, 90 min; 100% = 57 uM dopamine signal; in the data active = potentiation above about 50%
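PathHunter beta-arrestin assay in DiscoveRx D2 cells. Compounds were added with an EC20 of dopamine (50 nM final) for 90 min at 37 deg C. Luminescence was read 1 h after detection reagent, with 57 uM dopamine as the EC100 control.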
D2 ag-2 – agonists of human D2 dopamine receptor. HEK293 T-REx D2 cells, calcium flux agonist mode. activation, % at 2 µM. hit rate 0.53% among 340,000;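 active = activation over 3 SD above normal in the single-dose calcium agonist read, cut at about 30% in these data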; also: 0% is about no effect
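Agonism scored from kinetic calcium signal (1 read/sec, 180 s) following compound pin transfer, after a 10 s baseline. Cells: HEK293 Trex line expressing inducible D2 receptor coupled to calcium, dye-loaded after overnight culture at 30 C.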
Numbers without * were called inactive; . = no result given.

SMILES	D2 antagonist	D2 ag-1	D2 PAM-1	D2 PAM-2	D2 ag-2
CCNC(=O)C1(C)CCN1CCC(=O)c1ccc(C)cc1 (stereo unspecified)	.	-1.1	.	-5.9	.
Cc1ccc(CNC(=O)CO/N=C/c2ccc(C(C)(C)C)cc2)cc1	37.9*	-2.9	-11.3	-17.0	0.8
CCN(C1CCCCC1)S(=O)(=O)c1ccc(S(=O)(=O)NCc2ccncc2)cc1	.	6.9	.	-3.3	.
COc1ccc(C2=NN(C(=O)CSc3nc(=O)n4cc(C)ccc4n3)C(c3ccc(C)cc3)C2)cc1 (stereo unspecified)	40.6*	6.4	-5.6	-12.7	0.0
CCOC(=O)c1cccc(NC(=O)CSc2nc3cc4ccccc4cc3[nH]2)c1	.	.	8.9	.	-0.1
Nc1ccccc1SCc1ccccc1	30.7*	-6.6	-5.1	-10.7	-0.2
COc1ccc(CNC(=O)CN2CCC(NC(=O)c3cccc(OC)c3)CC2)cc1	.	-4.3	.	-8.5	.
COc1cc(C2c3c(oc4ccc(F)cc4c3=O)C(=O)N2c2nc(C)c(C)s2)cc(OC)c1OC (stereo unspecified)	.	.	11.7	.	-0.9
CC1=CC2=NC(=O)/C(=C/c3coc4ccc(Cl)cc4c3=O)C(=N)N2O1	2.5	1.1	-3.9	0.0	64.1*
Cc1ccc(CC2C(=O)N(CC(=O)O)C(=O)C2C)cc1 (stereo unspecified)	30.9*	-1.6	-8.4	-4.9	-0.3
O=C(O)[C@H]1CCCC[C@H]1C(=O)NCCc1ccccc1	44.8*	-1.0	-2.9	-1.5	-0.6
CCOC(=O)c1ccc[n+](CC(=O)Nc2cc(C(F)(F)F)ccc2Cl)c1	52.5*	-3.4	-9.4	-15.0	0.0
CC(=O)Nc1ccc(S(=O)(=O)Nc2c(C)n(C)n(-c3ccccc3)c2=O)cc1	-0.2	-2.1	2.5	-8.5	-0.7
O=C(CCc1nnc2n(Cc3ccc(F)cc3)c(=O)c3ccccc3n12)NCCN1CCOCC1	-26.5	1.4	0.5	-6.9	0.2
COc1ccc(NC(=O)c2cc(S(=O)(=O)N3CCCCCC3)cn2C)cc1Cl	.	.	-0.5	.	.
COc1ccc(-c2cc3nccc(-c4cc(Cl)c(C)cc4O)n3n2)cc1	.	.	5.4	.	-0.6
O=C(CNC(=O)c1cc(Cl)nc2ccccc12)Nc1ccccc1Br	12.0	-3.1	-8.0	-4.7	-0.6
CCc1ccc2oc(C(=O)N(Cc3cccc(Cl)c3)Cc3ccco3)c(C)c2c1	.	.	-1.1	.	1.3
Cc1cccc(N/C=C/C(=O)c2cccs2)c1C	3.8	-4.1	-3.0	-23.9	-0.6
CCN1CCN(CCOCCOc2ccccc2-c2ccccc2)CC1	60.1*	.	-18.7	.	-0.9
Cc1ccc(Oc2cnc3ccccc3n2)cc1	-3.9	-3.0	-6.3	-2.5	1.1
COc1cc(-c2nnc(-c3cc(OC)c(OC)c(OC)c3)o2)cc(OC)c1OC	8.4	0.2	-3.9	2.1	.
O=C(NNC(=O)c1ccc(F)cc1F)c1ccc2c(c1)OCO2	37.0*	-2.0	-3.1	4.0	2.8
O=C(c1ccco1)N1CCN(c2c([N+](=O)[O-])nn(-c3ccc(Cl)cc3)[n+]2[O-])CC1	11.9	2.6	4.2	22.3	0.6
O=C(Oc1ccc(Cl)cc1)N1CCCCC1	8.3	-1.6	0.5	-3.7	-2.3
SMILES	D2 antagonist	D2 ag-1	D2 PAM-1	D2 PAM-2	D2 ag-2
COC(=O)c1cc(C)nc2c1c(=O)nc(SCc1cccc(C)c1)n2C1CC1	.	.	14.0	.	.
CCCCN(CC)Cc1c(O)ccc2c(-c3ccccc3)cc(=O)oc12	-10.2	-2.8	-25.9	-35.1	-1.0
O=C(Nc1c2c(nn1-c1ccc(Cl)cc1)CS(=O)(=O)C2)c1ccccc1F	.	.	-11.5	.	-0.7
COP(=O)(/C=C/c1ccccc1)C(O)c1ccc(F)cc1 (stereo unspecified)	44.9*	0.7	2.6	-7.8	0.9
Cc1cc(C)cc(NC(=O)C/C(N)=N/O)c1	71.5*	3.3	-9.8	9.1	0.2
CC(C)(C)c1cc(C(F)(F)F)nc(SCCCNC(=O)c2ccco2)n1	35.6*	2.3	13.2	-6.9	-1.3
COc1cccc2c1OC1(C)CC2/C(=C(\C)O)C(=O)N1 (stereo unspecified)	51.3*	-0.7	8.2	-6.2	0.1
OC(CNCc1ccc(Cl)cc1)COc1ccccc1 (stereo unspecified)	49.0*	-5.7	-22.8	-21.2	0.8
Cc1ccc(C2CC(c3ccc(Br)cc3)=NN2C(=O)CSC2=NN3CCCC(=O)N=C3S2)cc1 (stereo unspecified)	-3.3	-2.3	33.0*	-7.7	0.3
